Mdm2-MdmX inh: inhibitors of human Mdm2/MdmX interaction; O15151+Q00987; inhibition, % at 8 µM; AID 485346; 330,000 compounds, 3% hits; SaOS-2 split-luciferase Mdm2/MdmX complementation, luminescence;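 active means inhibition of at least 50% at 8 µM in the primary screen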
Target sequence (O15151 whole entry, looked up): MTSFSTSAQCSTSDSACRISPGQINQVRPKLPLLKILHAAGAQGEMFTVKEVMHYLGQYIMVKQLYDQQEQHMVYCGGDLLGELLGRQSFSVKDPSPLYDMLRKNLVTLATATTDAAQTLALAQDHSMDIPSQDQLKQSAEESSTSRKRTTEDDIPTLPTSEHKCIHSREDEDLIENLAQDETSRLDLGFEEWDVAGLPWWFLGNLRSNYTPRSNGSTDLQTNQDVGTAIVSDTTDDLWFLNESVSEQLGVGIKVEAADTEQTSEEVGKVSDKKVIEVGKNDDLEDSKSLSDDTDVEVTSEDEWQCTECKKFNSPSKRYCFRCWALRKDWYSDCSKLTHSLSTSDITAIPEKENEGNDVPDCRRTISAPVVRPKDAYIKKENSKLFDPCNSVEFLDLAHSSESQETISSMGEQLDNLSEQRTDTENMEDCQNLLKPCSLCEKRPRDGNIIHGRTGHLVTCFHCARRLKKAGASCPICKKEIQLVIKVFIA
Target sequence (Q00987 whole entry, looked up): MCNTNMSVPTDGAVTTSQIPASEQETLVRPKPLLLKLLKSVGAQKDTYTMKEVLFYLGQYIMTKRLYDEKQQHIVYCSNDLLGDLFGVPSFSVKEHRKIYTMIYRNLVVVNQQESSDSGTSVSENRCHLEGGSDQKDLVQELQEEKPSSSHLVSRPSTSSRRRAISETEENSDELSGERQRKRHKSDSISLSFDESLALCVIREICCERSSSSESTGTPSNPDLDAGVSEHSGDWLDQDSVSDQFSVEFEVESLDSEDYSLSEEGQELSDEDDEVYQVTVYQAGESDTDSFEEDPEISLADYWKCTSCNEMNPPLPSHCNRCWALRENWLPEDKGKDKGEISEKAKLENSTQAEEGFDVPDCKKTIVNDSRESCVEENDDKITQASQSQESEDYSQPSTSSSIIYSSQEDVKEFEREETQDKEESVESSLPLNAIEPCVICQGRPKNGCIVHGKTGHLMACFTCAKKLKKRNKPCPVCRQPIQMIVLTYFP
Gli-Sufu block: blocks Gli-Sufu signaling in a luciferase reporter. 340,000 compounds, 0.74% hits. inhibition, % at 5 µM. AID 588413. Sufu-KO-LIGHT fibroblasts, Gli luciferase reporter luminescence;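 active means inhibition above about 55%, limit read from the data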;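 further: 0% = DMSO-treated cells and 100% = wells with medium but no cells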
697 NFkB inh: lowers PMA/ionomycin-induced NF-kB signal in 697 B cells | 697 B-cell NF-kB luciferase reporter, 16 h | inhibition, % at 4 µM | 330,000 compounds, 0.33% hits | AID 435022; in the data active means inhibition above about 35%
Jurkat NFkB inh: inhibitors of the PMA/ionomycin-induced NF-kB reporter in Jurkat cells; PMA/ionomycin-induced NF-kB luciferase reporter, luminescence; inhibition, % at 4 µM; 330,000 compounds, 0.53% hits; AID 435003; in the data active means inhibition above about 50%
aSyn 5UTR inh: MLPCN primary screen, SNCA 5' untranslated region; alpha-synuclein 5'UTR reporter, inhibitor activity; inhibition, % (tested at 7.5 µM); 300,000 compounds, 0.82% hits; AID 1813; in the data active means inhibition above about 60%;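 further: H4 neuroglioblastoma cells stably carrying SNCA 5'UTR luciferase fusion; 0% = DMSO wells and 100% = positive control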
KLF5 inh: suppresses KLF5 promoter-driven expression; DLD-1 KLF5 promoter-luciferase reporter, luminescence; inhibition, % at 5 µM; 290,000 compounds, 0.23% hits; AID 1700;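 active means inhibition above a per-plate limit of that plate's mean compound inhibition plus 3 SD, cut at about 60% in these data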;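 further: 0% = DMSO wells and 100% = LY294002 at 200 µM; higher means less KLF5 promoter-driven luciferase light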
Mdm2 MdmX conf: human Mdm2/MdmX binding inhibition, confirmed; shares compounds with Mdm2-MdmX inh; luminescent assay; inhibition, % at 8 µM; 10,000 compounds, 55% hits; in the data active means inhibition above about 40%
Full FLuc ctr: inhibits full-length luciferase, flagging false Mdm2/MdmX hits; shares compounds with Mdm2-MdmX inh; SaOS-2 full-length luciferase counterscreen, luminescence; inhibition, % at 8 µM; 6,200 compounds, 77% hits; AID 504607;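 active means mean inhibition at 8 µM reaching about 37%, which flags the compound as non-specific, limit read from the data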;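 further: p53-null SaOS-2 cells with luciferase driven by a doxycycline-inducible promoter; compound on cells about two nights before reading with doxycycline added after day one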
Starred values were filed as active, the others as inactive; . = not tested or not shown. This is a sample that favours compounds with a hit; in the whole collection about 4.1% have one here.

SMILES	Mdm2-MdmX inh	Gli-Sufu block	697 NFkB inh	Jurkat NFkB inh	aSyn 5UTR inh	KLF5 inh	Mdm2 MdmX conf	Full FLuc ctr
Cn1c2ccccc2c2c(C(=O)N3CCN(c4ccccc4)CC3)cn(C3CCCC3)c(=O)c21	9	15	-34	-21	14	-16	.	.
Cc1ccc(-c2cc(C(F)F)n3ncc(C(=O)Nc4ccc(S(=O)(=O)Nc5ccccc5C)cc4)c3n2)cc1	54*	12	-20	8	2	-23	23	.
COc1ccc(C2CC(=O)N(C)c3ccccc3S2)cc1OC (stereo not given)	53*	-50	1	0	-87	2	34	.
NC(N)=NS(=O)(=O)c1ccc(NC(=S)NC(=O)Cc2ccc(Cl)cc2)cc1	16	-2	-19	-3	-1	-6	.	.
Cc1cc(-c2ccccc2)nc(N2CCN(c3ccccn3)CC2)n1	59*	8	-63	0	3	-25	24	.
CCCOc1ccc(/C=N/Nc2ccc(C(=O)O)cc2)c(OCCC)c1	.	0	.	.	-109	-16	.	.
COc1cc2ccccc2cc1C(=O)N1CCN(C(C)=O)CC1	16	0	-6	7	-13	-35	.	.
COc1ccc(C2=CC(=O)C[C@H](c3ccc(F)cc3)C2)c(OC)c1	-9	1	2	-5	.	.	.	.
C#CCOCCOCCOCCNc1nc(N2CCN(C(=O)CCCCCCCCCCNC(=O)[C@H](CO)n3cc(CCCSC)nn3)CC2)nc(N2CCN(C(=O)CCCCCCCCCCNC(=O)[C@H](CCCCN)n3cc(C[C@@H](C)CC)nn3)CC2)n1	100*	.	-33	50	110*	.	57*	27
N#Cc1c(NC(=O)c2ccc([N+](=O)[O-])o2)sc2c1CCC2	21	-30	-115	-32	-107	-34	.	.
N#Cc1c(N)n(Cc2ccccc2)c(=O)c2cc([N+](=O)[O-])ccc12	54*	-3	-10	-8	47	-1	11	.
COc1ccc(-c2nn(C)c(=O)c3ccccc23)cc1NC(=O)Cn1nc(C)c2ccccc2c1=O	57*	42	-11	-8	40	11	22	.
O=C(Cn1cc(Cl)c([N+](=O)[O-])n1)NCCC1=CCCCC1	-23	15	-15	-1	-4	-4	.	.
C=CCn1c(SCC(=O)Nc2ccccc2OC)nc2c([nH]c3ccccc32)c1=O	38	6	4	8	26	-17	.	.
CCC(C)Nc1ccc(NC(C)CC)cc1 (stereo not given)	97*	46	-3	-2	.	.	68*	18
O=C(c1ccc(S(=O)(=O)N2CCCCC2)cc1)N1CCCC(C(F)(F)F)C1 (stereo not given)	10	-1	5	-17	7	.	.	.
Cc1ccc(NC(=O)c2cc(-c3ccc(C)c(C)c3O)n[nH]2)cc1C	29	7	-6	3	1	-23	.	.
O=C(NCCc1c[nH]c2ccccc12)C(=O)NCC1OCCCN1S(=O)(=O)c1cc(F)ccc1F (stereo not given)	1	2	-19	-8	3	-5	.	.
COc1ccc(-c2oc3ncnc(NCCCN(C)C)c3c2-c2ccc(OC)cc2)cc1	97*	11	-21	32	13	-16	42*	29
O=C(CCC1CCCNC1)c1ccccc1 (stereo not given)	10	.	-2	4	5	-7	.	.
COC(=O)c1ccccc1S(=O)(=O)NNC(=O)c1nn(C)c(=O)c2ccccc12	8	1	21	1	.	.	.	.
O=S(=O)(c1ccc(Cl)c(NC(=S)N/N=C/c2c(F)cccc2F)c1)N1CCOCC1	50*	32	-29	12	7	-4	12	.
COc1ccc(S(=O)(=O)N2CCCOC2CNC(=O)C(=O)NC2CCCC2)cc1 (stereo not given)	18	-1	-64	-1	12	-53	.	.
O=C1[C@H](Oc2ccccc2)[C@@H](c2ccccc2)N1c1ccncc1	50*	-10	-10	.	.	.	-1	.
CSc1cccc(NC(=O)CN2C(=O)c3ccccc3S2(=O)=O)c1	53*	20	-31	8	48	8	44*	77*
SMILES	Mdm2-MdmX inh	Gli-Sufu block	697 NFkB inh	Jurkat NFkB inh	aSyn 5UTR inh	KLF5 inh	Mdm2 MdmX conf	Full FLuc ctr
Cc1nc(-c2cccnc2)sc1C(=O)N/N=C/c1ccccc1Cl	70*	18	-64	-10	3	-1	18	.
Cn1c(Oc2ccc3c(c2)OCO3)nc2c1c(=O)n(Cc1ccccc1)c(=O)n2C	62*	15	20	13	7	1	22	.
O=C(Nc1ccccc1)Nc1cc(Cl)cc(Cl)c1	91*	0	14	-9	-21	-24	80*	23
NC(=O)CSc1nnc(CSc2ncccn2)n1-c1ccccc1	11	4	11	12	5	3	.	.
Cc1cccc(-c2nc3c(c(SCC(=O)N4CCCC4)n2)COC(C)(C)C3)c1	7	38	-3	-4	-60	9	.	.
Cc1cc(-c2ccc(C)c(S(=O)(=O)N3CCN(c4ccc(F)cc4)CC3)c2)on1	42	-5	-55	40	22	-7	.	.
COc1ccc(/C=N/NC(=O)c2cccnc2)cc1COc1ccc(NC(C)=O)cc1	52*	-4	-22	40	-84	-3	26	.
COc1cc(/C=C/C(=O)c2ccc(O)cc2)ccc1OCC#N	87*	-13	-30	-8	-134	-40	78*	36
O=C(Nc1cccc2nsnc12)c1cc2c(cc1Cl)Sc1nccn1S2(=O)=O	.	-5	.	.	.	.	.	.
COc1cccc(C(=O)N/N=C/c2ccc(OC)c(COc3ccccc3C(N)=O)c2)c1	22	.	14	-1	-18	-5	.	.
COc1ccc(C(CCN2CCCCC2)c2c(OC)cc(OC)c3c(-c4ccccc4)cc(=O)oc23)cc1 (stereo not given)	94*	9	1	15	13	.	40	.
Cc1cc2c(=O)n(Cc3ccco3)c(SCC(=O)N3CCCc4ccccc43)nc2s1	57*	10	21	15	30	0	21	.
O=C(Oc1c(Cl)cc(Cl)c2cccnc12)c1ccco1	71*	-13	-57	-29	7	-17	60*	36*
COC(=O)c1cc2ccsc2n1Cc1nc(-c2ccc(OC)cc2)oc1C	60*	6	-6	7	21	-19	6	.
Cc1cc(=O)oc2c1ccc1oc(/C(=N/O)c3ccccc3)c(C)c12	58*	18	-10	-4	24	-9	28	.

Assay outcomes (PubChem BioAssay)
